# Experimental data taken from the supplement of paper PMC10981050.
# Values joined by “and” are separate entries in the source; they are usually repeats but may differ in a detail not shown here. Equal values may be shown once. Where a name gives a salt, the structure may show the parent alone.
# Tests used:
# Assay in all cases: cell viability relative to vehicle control; higher = less cytotoxic
# Settings in all cases: 10 µM
# K562 = tested on: K562
# Summary of the method: (§1)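 Mutant clones made by CRISPR editing and their isogenic wild-type counterparts, from four leukaemia lines, were exposed to a single 10 µM dose of each library compound for 48 h. The supernatant was then removed and CellTiter-Glo luminescence was read. Viability was reported as percent of the on-plate vehicle control.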
# MARIMO = tested on: MARIMO
# Summary of the method: as §1
# MOLM14 = tested on: MOLM14
# Summary of the method: as §1
# OCI-AML2 = tested on: OCI-AML2
# Summary of the method: as §1
Compound,cell viability (K562; SRSF2 genotype: SRSF2 P95H/wt),cell viability (K562; SRSF2 genotype: SRSF2 wt/wt) [%],cell viability (MARIMO; SRSF2 genotype: SRSF2 P95H/wt) [%],cell viability (MARIMO; SRSF2 genotype: SRSF2 wt/wt) [%],cell viability (MOLM14; SRSF2 genotype: SRSF2 P95H/wt) [%],cell viability (MOLM14; SRSF2 genotype: SRSF2 wt/wt) [%],cell viability (OCI-AML2; SRSF2 genotype: P95H/wt) [%],cell viability (OCI-AML2; SRSF2 genotype: wt/wt) [%]
CC(C)Oc1ccc(-c2nn([C@@H](C)c3oc4ccc(F)cc4c(=O)c3-c3cccc(F)c3)c3ncnc(N)c23)cc1F,89.1% and 94.3%,87.6,84.8,94.9,77,71.8,67.4,72.3
O=C(O)CCC(=O)Nc1ccc(Br)cn1 [Bikinin],100% and 97.8%,106,104,104,102,106,102,99.7
c1cc2c(c3c1C[C@H]1c4cc5c(cc4CCN1C3)OCO5)OCO2 [Stylopine hydrochloride],90.4% and 91.9%,91.4,97.7,96.3,88,94,92.8,97.5
COc1ccccc1OCC(O)CN1CCN(CC(=O)Nc2c(C)cccc2C)CC1 (stereo not drawn) [Ranolazine dihydrochloride],92.7% and 97.6%,101,96.7,103,98.8,100,102,111
O=C(Nc1ccc(Oc2ccc(Cl)cc2)c(Cl)c1)c1cc(I)cc(I)c1O [Rafoxanide],85.2% and 95.8%,97.9,101,111,80.4,108,105,101
NC(=S)N/N=C/c1ncccc1N [Triapine],75.8% and 77.5%,76.5,20.1,15.3,6.66,1.54,13.1,15.1
Nc1nc2[nH]cnc2c(=S)[nH]1 [Thioguanine],25.9% and 28.5%,26.8,46.3,37.5,35.2,23,13.5,20.5
Cc1ccc(-n2sc(=O)n(Cc3ccc(F)cc3)c2=O)cc1,78.6% and 73.5%,78,67.2,72.6,47.6,61.8,50.6,50.9
CNC(=O)c1nn(C)c2c1C(C)(C)Cc1cnc(Nc3ccc(N4CCN(C)CC4)cc3)nc1-2,34% and 36.5%,25.2,21.4,22.6,16,5.62,13.8,19.4
Cn1cc(-c2ccc3nnc(C(F)(F)c4ccc5ncccc5c4)n3n2)cn1,94.1% and 97.8%,98.8,102,105,96,99.2,86.9,89.6
CN(C)c1ccc2c(c1)Sc1cc(N(C)C)ccc1N2 [TRx0237 (LMTX) mesylate],35.5% and 35.7%,20.9,20.4,18.9,5.72,2.96,6.33,10.7
